# Laboratory results reported in PubChem BioAssay (Tox21).
# Inconclusive results are not listed. Entries that show only a call come without a potency. Activity calls are given as the source filed them. Calls follow the shape of the dose curve; as a rule, active = well fitted inhibition curve with a large enough effect in the signal ratio in the repeat runs (not every such curve was filed as active); inconclusive = weak or mixed curves, or effect the other way; inactive = no such curve, though single readings can be large or run the other way; the % refers to the signal ratio.
# Target: Bile acid receptor (Homo sapiens) (UniProt Q96RI1)
# Assay: qHTS assay to identify small molecule antagonists of the farnesoid-X-receptor (FXR) signaling pathway (AID 743217)
# Settings: HEK293T FXR-UAS-bla, beta-lactamase ratio, CDCA-stimulated, 16 h; series mostly up to 62.6 µM
# Source text: U.S. Tox21 Program National Center for Advancing Translational Sciences [NCATS] NIH Chemical Genomics Center [NCGC] U.S. Environmental Protection Agency [EPA] National Institutes of Environmental Health Sciences [NIEHS] National Toxicology Program [NTP] U.S. Food and Drug Administration [FDA] Tox21 Assay Overview: The farnesoid-X-receptor (FXR), a nuclear hormone receptor, is highly expressed in liver, intestine, kidney and adrenal cortex. Natural ligands of FXR are the bile acids (Cholic acid, Chenodeoxy cholic acid etc). FXR is an important regulator of diverse metabolic pathways, including the bile acid homeostasis, lipid and glucose metabolisms. FXR regulates the expression of target genes by binding either as a monomer or as a heterodimer with the retinoid X receptor (RXR). Numerous studies have reported that FXR exerts protective function during cholestasis, diabetes, liver regeneration, and cancer. To identify compounds that inhibit FXR signaling, GeneBLAzer FXR-UAS-bla HEK 293T cell line (Invitrogen, Carlsbad, CA) containing a beta-lactamase reporter gene under the control of a UAS response element was used to screen the Tox21 10K compound library.
# Tox21 Assay Protocol Summary: FXR-bla cells were dispensed at 5000 cells/5uL/well in 1536-well black wall/clear bottom plates using a Multidrop Combi (Thermo Fisher Scientific, Waltham, MA) dispenser. After the assay plates were incubated at 37C and 5% CO2 for 5 h, 23 nL of compounds dissolved in DMSO, positive controls or DMSO only was transferred to the assay plate by a Pintool station (Kalypsys, San Diego, CA), followed by addition of 1 uL Chenodeoxycholic acid (50 uM, final concentration in the wells). The assay plates were incubated at 37C for 16 h. After 1 uL of LiveBLAzerTM B/G FRET substrate was added using a Bioraptr Flying Reagent Dispenser (FRD) workstation (Beckman Coulter, Indianapolis, IN), the plates were incubated at room temperature for 2 h, and fluorescence intensity was measured by an Envision plate reader (PerkinElmer, Shelton, CT).
# Potency is read from the fitted curve at half-maximal effect.
# Chain of Bile acid receptor (Homo sapiens) (Q96RI1 whole entry, looked up): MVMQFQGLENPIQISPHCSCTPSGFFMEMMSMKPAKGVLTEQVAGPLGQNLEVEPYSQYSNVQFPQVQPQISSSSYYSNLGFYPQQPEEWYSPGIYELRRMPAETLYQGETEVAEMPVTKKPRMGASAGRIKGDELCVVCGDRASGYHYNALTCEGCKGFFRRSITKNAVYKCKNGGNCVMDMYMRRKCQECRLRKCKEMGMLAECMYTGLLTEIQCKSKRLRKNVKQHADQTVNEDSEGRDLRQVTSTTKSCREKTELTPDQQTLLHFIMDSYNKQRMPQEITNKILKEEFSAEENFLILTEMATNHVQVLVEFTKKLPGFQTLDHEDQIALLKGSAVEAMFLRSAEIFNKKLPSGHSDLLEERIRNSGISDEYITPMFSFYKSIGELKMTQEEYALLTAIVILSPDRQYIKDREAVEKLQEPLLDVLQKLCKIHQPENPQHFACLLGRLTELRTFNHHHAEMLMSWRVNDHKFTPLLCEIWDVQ
row,Compound,Potency
1,Cc1cc(C(F)(C(F)(F)F)C(F)(F)F)ccc1NC(=O)c1cccc(I)c1C(=O)NC(C)(C)CS(C)(=O)=O,inactive
2,CC(C)OC(=O)C(O)(c1ccc(Cl)cc1)c1ccc(Cl)cc1,inactive
3,C[C@]12CC[C@@H]3c4ccc(OC(=O)N(CCCl)CCCl)cc4CC[C@H]3[C@@H]1CC[C@@H]2O,21.1 µM (active)
4,O=C(Nc1ccc2[nH]ccc2c1)c1cc2cc(F)ccc2n1Cc1cccc(F)c1,54.9 µM (active)
5,ClC(Cl)=C(Cl)Cl,inactive
6,O=C(CBr)c1ccc(O)cc1,inactive
7,C1CCC2CCCCC2C1 (stereo unspecified),inactive
8,O=[N+]([O-])c1ccc2ccc3cccc4ccc1c2c34,inactive
9,CC(C)OC(=S)S,inactive
10,FC(F)(F)c1cccc(C2=CCN(CCc3ccc4ccccc4c3)CC2)c1,inactive
11,CCCN(CCC)CCc1c[nH]c2ccccc12,inactive
12,BrC(Br)Br,inactive
13,Fc1cccc(Cl)c1CCl,inactive
14,CN(C)CCc1c[nH]c2ccc(O)cc12,inactive
15,COc1cccc(C(=O)CCN[C@@H](C)[C@H](O)c2ccccc2)c1,inactive
16,Nc1ccccc1C(=O)Oc1ccc2ccccc2c1,inactive
17,N#CNC#N,inactive
18,CN(C)c1ccc(N=Nc2ccccc2)cc1,inactive

row,Compound,Potency
1,CC(C)CCCCCOC(=O)c1ccccc1C(=O)OCCCCCC(C)C,inactive
2,CC(Cc1ccc(C(C)(C)C)cc1)CN1C[C@@H](C)O[C@@H](C)C1 (stereo partly specified),inactive
3,CCCCOCN(C(=O)CCl)c1c(CC)cccc1CC,inactive
4,O=[N+]([O-])c1ccc(Oc2ccc(C(F)(F)F)cc2[N+](=O)[O-])cc1,inactive
5,Cc1cc(C)c(C2=C(OC(=O)CC(C)(C)C)C3(CCCC3)OC2=O)c(C)c1,inactive
6,CC(=O)O[C@H]1CC[C@@]2(C)C(=CC[C@@H]3[C@@H]2CC[C@]2(C)C(=O)CC[C@@H]32)C1,inactive
7,O=c1ssc(Cl)c1Cl,inactive
8,c1ccc(Nc2ccc3ccccc3c2)cc1,inactive
9,CC(=O)C(Cl)(Cl)Cl,inactive
10,CC1(C)C(/C=C(\Cl)C(F)(F)F)C1C(=O)OC(C#N)c1cccc(Oc2ccccc2)c1 (stereo unspecified),17.7 µM (active)
11,C[C@]12Cc3nonc3C[C@@H]1CC[C@@H]1[C@@H]2CC[C@@]2(C)[C@H]1CC[C@]2(C)O,inactive
12,CCOC(=O)OC1=C(c2cc(C)ccc2C)C(=O)NC12CCC(OC)CC2 (stereo unspecified),inactive
13,O=C(CCCN1CCC2(CC1)C(=O)NCN2c1ccccc1)c1ccc(F)cc1,inactive
14,CCCN(CCC)c1c([N+](=O)[O-])cc(S(N)(=O)=O)cc1[N+](=O)[O-],58.6 µM (active)
15,CC1(C)CN=C(NN=C(/C=C/c2ccc(C(F)(F)F)cc2)/C=C/c2ccc(C(F)(F)F)cc2)NC1,19.5 µM (active)
16,CC(C)OS(C)(=O)=O,inactive
17,CCCCCCCCCCCCCCC(Br)C(=O)O (stereo unspecified),inactive
18,FC(Cl)(Cl)Cl,inactive
